Measurements: the supplement of paper PMC9262897, “Low-cost anti-mycobacterial drug discovery using engineered E. coli” (Nature Communications, 2022)
Where a name gives a salt, the structure may show the parent alone. ± gives the standard deviation of the averaged measurements.

Key:
Assay in all cases: growth (OD600 after 10 h); higher = more growth (less inhibition)
[1] = tested on: E. coli TESEC Alr+ wild-type control; details: compound 0.1 mM; raw OD600 reference: median of DMSO wells 0.241, cell-free background 0.041
Description: (§1)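 TESEC Mtb Alr E. coli, or the Alr+ wild-type control, in 384-well plates with Prestwick library compounds at 0.1 mM and 1% DMSO, across arabinose induction levels of 1E3 to 1E7 nM. Growth is read as OD600 after 10 h at 37 °C in triplicate biological replicates.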

[2] = tested on: E. coli TESEC Mtb Alr; details: compound 0.1 mM
Description: as §1

[3] = tested on: E. coli TESEC Mtb Asd; details: compound 0.1 mM
Description: (§2)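 TESEC E. coli strains in which the native enzyme is deleted and replaced by arabinose-inducible Mtb Asd, DapB, CysH or TrpD, each grown in its selective medium. Strains were screened against the Prestwick library at 0.1 mM and 1% DMSO in 384-well format at low and high arabinose induction. Growth is read as OD600 after 10 h in triplicate.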

[4] = tested on: E. coli TESEC Mtb DapB; details: compound 0.1 mM
Description: as §2

[5] = tested on: E. coli TESEC Alr+ wild-type control; details: compound 0.1 mM; raw OD600 reference: median of DMSO wells 0.49, cell-free background 0.052
Description: (§3)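 TESEC Mtb Alr E. coli (ΔaraC ΔtolC ΔentC Δalr ΔdadX, arabinose-inducible Mtb Alr) or the Alr+ wild-type control strain, grown in defined M9-fructose medium without D-alanine in 96-well plates with Prestwick library compounds at 0.1 mM and 1% DMSO. Low Alr induction is 0.1 µM arabinose and high induction is 10 mM arabinose.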

[6] = tested on: E. coli TESEC Mtb Alr; details: compound 0.1 mM; remark: listed apart in the source
Description: as §3

[7] = arabinose 1000 nM, raw OD600 reference: median of DMSO wells 0.294, cell-free background 0.041
[8] = arabinose 10000 nM, raw OD600 reference: median of DMSO wells 0.264, cell-free background 0.041
[9] = arabinose 100000 nM, raw OD600 reference: median of DMSO wells 0.201, cell-free background 0.041
[10] = arabinose 1000000 nM, raw OD600 reference: median of DMSO wells 0.193, cell-free background 0.041
[11] = arabinose 10000000 nM, raw OD600 reference: median of DMSO wells 0.146, cell-free background 0.041
[12] = arabinose induction (level): High, raw OD600 reference: median of DMSO wells 0.331, cell-free background 0.041
[13] = arabinose induction (level): Low, raw OD600 reference: median of DMSO wells 0.417, cell-free background 0.041
[14] = arabinose induction (level): High, raw OD600 reference: median of DMSO wells […], cell-free background 0.041
[15] = arabinose induction (level): Low, raw OD600 reference: median of DMSO wells 0.227, cell-free background 0.041
[16] = arabinose 100 nM, raw OD600 reference: median of DMSO wells 0.413, cell-free background 0.052
[17] = arabinose 10000000 nM, raw OD600 reference: median of DMSO wells […], cell-free background 0.052

| SMILES | growth [1] | growth [2, 7] | growth [2, 8] | growth [2, 9] | growth [2, 10] | growth [2, 11] | growth [3, 12] | growth [3, 13] | growth [4, 14] | growth [4, 15] | growth [5] | growth [6, 16] | growth [6, 17] |
| --- | --- | --- | --- | --- | --- | --- | --- | --- | --- | --- | --- | --- | --- |
| CCC[C@H](N[C@@H](C)C(=O)N1[C@H](C(=O)O)C[C@@H]2CCCC[C@@H]21)C(=O)OCC [Perindopril] | 0.252 ± 0.01 | 0.309 ± 0.0092 | 0.286 ± 0.0037 | 0.208 ± 0.016 | 0.198 ± 0.024 | 0.149 ± 0.0041 | 0.225 ± 0.016 | 0.392 ± 0.033 | 0.198 ± 0.01 | 0.239 ± 0.041 | 0.555 ± 0.1 | 0.431 ± 0.0091 | 0.325 ± 0.0072 |
| Cc1cccc(Nc2ccccc2C(=O)O)c1C [Mefenamic acid] | 0.134 ± 0.0041 | 0.135 ± 0.0024 | 0.04523 ± 0.00015 | 0.141 ± 0.002 | 0.103 ± 0.0072 | 0.132 ± 0.0029 | 0.232 ± 0.03 | 0.26 ± 0.047 | 0.203 ± 0.027 | 0.208 ± 0.028 | 0.158 ± 0.011 | 0.169 ± 0.094 | 0.149 ± 0.011 |
| CCCCCCCN(CC)CCCC(O)c1ccc(NS(C)(=O)=O)cc1 (stereo unspecified) [Ibutilide fumarate] | 0.219 ± 0.041 | 0.298 ± 0.013 | 0.268 ± 0.01 | 0.183 ± 0.02 | 0.158 ± 0.0044 | 0.137 ± 0.001 | 0.271 ± 0.022 | 0.44 ± 0.022 | 0.197 ± 0.027 | 0.243 ± 0.019 | 0.55 ± 0.095 | 0.408 ± 0.0059 | 0.313 ± 0.016 |
| O=c1cc(-c2ccc(O)c(O)c2)oc2cc(O)cc(O)c12 [Luteolin] | 0.05467 ± 0.00021 | 0.0562 ± 0.0013 | 0.05 ± 0.0007 | 0.05233 ± 0.00025 | 0.0567 ± 0.0052 | 0.0518 ± 0.0022 | 0.0806 ± 0.023 | 0.063 ± 0.0053 | 0.0614 ± 0.0012 | 0.0607 ± 0.002 | 0.174 ± 0.18 | 0.152 ± 0.019 | 0.0574 ± 0.0016 |
| CC(C)OC(=O)C(C)(C)Oc1ccc(C(=O)c2ccc(Cl)cc2)cc1 [Fenofibrate] | 0.219 ± 0.0026 | 0.235 ± 0.015 | 0.245 ± 0.0051 | 0.143 ± 0.0063 | 0.0897 ± 0.0018 | 0.161 ± 0.0021 | 0.298 ± 0.013 | 0.397 ± 0.039 | 0.176 ± 0.015 | 0.215 ± 0.037 | 0.469 ± 0.026 | 0.401 ± 0.016 | 0.089 ± 0.01 |
| CC[C@H](C)C(=O)O[C@H]1CCC=C2C=C[C@H](C)[C@H](CC[C@@H]3C[C@@H](O)CC(=O)O3)[C@H]21 [Mevastatin] | 0.15 ± 0.0081 | 0.152 ± 0.1 | 0.166 ± 0.08 | 0.134 ± 0.0032 | 0.0515 ± 0.0016 | 0.0677 ± 0.0034 | 0.135 ± 0.036 | 0.148 ± 0.012 | 0.171 ± 0.054 | 0.134 ± 0.0085 | 0.41 ± 0.019 | 0.406 ± 0.021 | 0.214 ± 0.028 |
| CC[N+](C)(C)c1cccc(O)c1 [Edrophonium chloride] | 0.258 ± 0.011 | 0.294 ± 0.012 | 0.266 ± 0.004 | 0.227 ± 0.03 | 0.192 ± 0.012 | 0.144 ± 0.0031 | 0.384 ± 0.013 | 0.403 ± 0.013 | 0.203 ± 0.017 | 0.27 ± 0.098 | 0.437 ± 0.029 | 0.401 ± 0.015 | 0.346 ± 0.029 |
